This note sets out measurements from PubChem BioAssay (NCI).

Compounds without any hit were thinned out: in the full panel of roughly 83,000, 20% have a hit.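 48-hour exposure, single concentration, 96-well plates; percent growth endpoint where 0 means no net growth. Active: below 10.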 Active and inactive are the calls of the source.

This experiment has as its system HL-60(TB) leukemia. The experiment is described as follows: NCI-60 one-dose screen, 48 h (100 = growth as untreated, 0 = no growth, -100 = all killed). Conditions: 10 µM unless noted.
With `CCOC(=O)NN1CC(O)=C(c2nc(-c3ccc(Br)cc3)cs2)C1=N`, the growth was 98.8% (inactive).
Next, `CC1(C)CC(=O)C2=C(C1)N(c1ccc(OC(F)(F)F)cc1)C(N)=C(C#N)C2c1ccc(Br)cc1F` (centres undefined): 78.5% (inactive).
Next, `CN1CCN(c2nc(-c3cccnc3)nc3sc4c(c23)CCCCCC4)CC1`: 87.2% (inactive); `CC(C)(C)C(=O)CCCCCCCC/C=C/CCCC(O)c1ccco1` (centres undefined): 75% (inactive).
For the compound `CCN(CC)CCOC(=O)C(c1ccccc1)(c1ccccc1)C(C)C`, the growth was 91.8% (inactive).
Next, `CCCCCCCCCCCCCCCCCC1=NC(C)(C)CN1C(C)(C)CO`: -66.9% (active).
As for `O=C1OC(N(Cc2ccc(Cl)cc2)c2ccccc2)c2ccccc21` (centres undefined), the growth is 93.8% (inactive).
Regarding `N#Cc1ccc(NC2c3ccccc3CC2O)cc1` (centres undefined), the growth is 78.7% (inactive).
With `N=C(c1ccccc1)N(Cc1ccccc1)Cc1ccccc1` the figure was 82.6% (inactive).
With `O=C(Cn1ccnc1)NC(c1ccccc1)c1ccccc1` the figure was 96.7% (inactive); with `COc1cc(/C=C2\CN(C)C/C(=C\c3cc(CN4CCCCC4)c(O)c(OC)c3)C2=O)cc(CN2CCCCC2)c1O`, 11% (inactive); with `CC(C)C1CCCCC1O` (centres undefined), 193% (inactive).
`O=C(N/N=C/C[C@@H]1[C@@H](/C=C/[C@@H](O)COc2cccc(Cl)c2)[C@H](O)C[C@@H]1O)c1ccncc1`: the growth is 87.5% (inactive).
For the compound `CC[C@H](Nc1nc(N)nc(C)c1C#N)c1nc2cccc(NCc3ccc(C(=O)NO)cc3)c2c(=O)n1-c1ccccc1`, the growth is 2.45% (active).
Next, `O=C1c2ccccc2C(=O)c2c1cc1c(c2[N+](=O)[O-])OCO1`: 7.66% (active); `O=C(CS)Nc1ccc2ccccc2c1`: 120% (inactive).
Next, `CCC(CCCN1C(=O)c2ccccc2C1=O)Nc1cc(OC)cc2c(C)ccnc12` (centres undefined): 87.4% (inactive); `COc1ccc(/C=C2\CCCC3C2=Nc2ccccc2NC3c2ccc(OC)cc2)cc1` (centres undefined): 78.2% (inactive).
For the compound `CCN(CC)CCNc1ccc(N=Nc2cnc3ccccc3c2)c2ccccc12`, the growth was -72.2% (active).
Next, `CCCCc1oc2ccccc2c1C(=O)c1cc(I)c(OCCN(CC)CC)c(I)c1`: -62.9% (active); `COc1ccc(-c2cc3c(OC)c(OC)c(OC)cc3oc2=O)cc1`: 36.5% (inactive); `O=c1[nH]c(=S)[nH]c2nc[nH]c12`: 87% (inactive).
Next, `CCOC(=O)Oc1c(OC)cc(C(=O)c2ccc(OC)c(OC(=O)CCl)c2OC)cc1OC`: -30.9% (active).
On to `CCN(C(=O)Nc1cccc2ccccc12)c1ccccc1`, for which the growth was 102% (inactive).
Next, `CCOC(=O)C1CCN(c2ccc(N3C[C@@H](CNCc4ccc(C(=N)N)cc4)OC3=O)cc2)CC1`: 101% (inactive); `COc1ccc(Nc2nc(N)nc3c2CCc2occc2-3)cc1`: 88.8% (inactive).
With `CCOCc1nc2ccccc2c(=O)[nH]1` the figure was 107% (inactive); with `Cc1cc(C)nc(SC2=C(Nc3cccc(Cl)c3)C(=O)N(Cc3ccccc3)C2=O)n1`, 18.1% [30 µM] (inactive).
With `COc1nc2c(c(=O)n1C)CN(c1ccccc1)C(=O)CN2C` the figure was 93% [100 µM] (inactive); with `O=C(c1ccccc1)N(CCc1ccc(Cl)cc1)C(=S)N(C(=O)c1ccccc1)c1ccccc1`, 90.3% (inactive); with `Cc1ccc(S(=O)(=O)N2CCC(=O)c3ccccc32)cc1`, 60.3% (inactive).
For `COc1cc(C(=O)/C=C/c2ccc3nc(-c4cc(F)cc(F)c4)sc3c2)cc(OC)c1OC`, the growth was 60.1% (inactive).
With `Cc1[nH]n(C(=S)Nc2nc3cc(Cl)c(F)cc3s2)c(=O)c1N=Nc1ccc(F)c(Cl)c1` the figure was 127% (inactive).
Next, `COc1ccc2nc3ccccc3c(NCc3ccccc3)c2c1`: 8.18% (active).
Turning to `O=C(COc1ccc(Cl)cc1Cl)N1N=C(c2ccc(Cl)cc2Cl)CC1(O)c1cc(F)c(Cl)cc1Cl` (centres undefined), the growth was -97.5% (active).
For the compound `C#CCn1c2c(c3ccccc31)C[C@]1(C)[C@H]3CC[C@@H]4[C@@H]5C(=CCC[C@H]5C(=C)C)CC[C@@]4(C)[C@]3(C)CC[C@H]1C2(C)C`, the growth is 101% (inactive).
With `O=c1c2c(=NCCCN3CCCC3)cc3c(=O)n(CCCN4CCCC4)c(=O)c4c(NCCCN5CCCC5)cc(c(O)n1CCCN1CCCC1)c2c4-3` the figure was 29.9% (inactive).
On to `C/C(=N\Nc1ccc(Cl)cn1)c1ccccn1`, for which the growth is -27.4% (active).
With `COc1cc(-c2csc(NC(=O)Nc3ccc(C(F)(F)F)cc3)n2)cc(OC)c1OC` the figure was -13.8% (active).
